# Source: PubChem (The Scripps Research Institute Molecular Screening Center)
# MsrA act: activators of bovine methionine sulfoxide reductase A; purified bovine MsrA, absorbance read-out; activation, % at 10.6 µM; actives 0.3% (n = 360,000); in the data active = activation above about 7.5%;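 note: 0% = vehicle and 100% = reference activator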
# MsrA inhibitor: inhibits bovine methionine sulfoxide reductase A. purified bovine MsrA, absorbance read-out. inhibition, % at 15.5 µM. actives 0.75% (n = 360,000). AID 651718;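 note: 0% = vehicle wells with enzyme and 100% = reference inhibitor wells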
# PLC-beta3 inh: blocks human PLC-beta3 enzyme activity; Q01970; Purified PLC-beta3, fluorogenic substrate, fluorescence; inhibition, % at 12.2 µM; actives 0.18% (n = 370,000); in the data active = inhibition above about 11%;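 note: 0% = median of compound wells on plate and 100% = full blocker control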
# PLC-gamma1 inh: PLC-gamma1 (human) inhibition, primary screen; AID 720700; purified PLC-gamma1, fluorogenic substrate, fluorescence; P19174; inhibition, % at 12.2 µM; actives 0.84% (n = 370,000); in the data active = inhibition above about 9.5%
# MsrA conf: bovine MsrA inhibition, confirmed | shares compounds with MsrA inhibitor | purified bovine MsrA, absorbance read-out | inhibition, % at 15.5 µM | actives 41% (n = 2,300);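 note: coupled to thioredoxin reductase with NADPH and selenocystamine and DMSO as substrate; 0% = vehicle only and 100% = full effect of reference inhibitor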
# * hit, by the source's call; i = inactive; nt = not tested or not shown. In the library only some 1.9% were active in any assay of this set; here they are far more common. Cut-off read from the data, not from the text of the source, unless noted: active = inhibition above about 4.5%; inactive = the rest.
SMILES,MsrA act,MsrA inhibitor,PLC-beta3 inh,PLC-gamma1 inh,MsrA conf
O=[N+]([O-])c1ccc(Sc2nnnn2-c2ccccc2)nc1,nt,4.8*,1.5,3.3,1.6
CCN(CC)C(=O)CC[C@H]1CC[C@]2(CCCN(Cc3nccs3)C2)O1,nt,nt,-2.6,5.3,nt
COc1ccc2cc(-c3nc4ccccc4n3C)c(=O)oc2c1,-5.2,4.9*,i,i,2.1
Cc1cc(N/N=C/c2ccc(O)cc2O)nc(N2CCOCC2)n1,-9.1,4.2,-52.1,-31.0,nt
COc1cc(NS(=O)(=O)c2ccc(C)cc2)c2ncccc2c1,-3.2,-0.7,-53.7,-61.8,nt
O=C(NCc1ccc(Cl)cc1)C1CCC(=O)N(C2CC2)C1 (stereo unspecified),-4.4,-0.6,-4.4,0.5,nt
COc1ccc(NC(=O)C2=CC(c3ccco3)=NS(=O)(=O)N2C)cc1,-0.7,3.1,5.4,5.2,nt
COC(=O)[C@]12C[C@H](CC(=O)NCCCCc3ccccc3)C(=O)N(Cc3ccccc3)C1=C[C@H](C1CCCC1)O[C@@H]2C,nt,0.2,-2.0,-3.2,nt
Fc1ccccc1/C=N/Nc1ncnc2nc[nH]c12,-4.8,8.9*,6.2,9.8*,3.7
Cc1nonc1C(=O)N/N=C/c1ccc(O)cc1O,-2.6,5.1*,-24.4,-18.3,3.5
O=C1c2ccccc2C(=O)c2c1oc(C(F)(F)F)c2C(=O)c1ccccc1,2.5,50.9*,2.8,-0.6,58.3*
Cc1ccc(/C=N/N=C2/NC(=O)C(CC(=O)N3CCOCC3)S2)cc1 (stereo unspecified),-4.0,5.8*,-9.1,-0.9,1.6
CCN(C(=O)CCS(=O)(=O)c1ccc(Br)cc1)c1ccc2c(c1)OCO2,-1.7,14.2*,0.8,-1.2,7.3*
Cc1ncc(CO)c(/C=N/Nc2cccc(Cl)n2)c1O,2.3,9.4*,-306.1,-232.0,2.8
c1csc(C2CCCN2c2nc3nonc3nc2NC2CC2)n1 (stereo unspecified),-4.5,5.7*,-2.1,0.1,1.5
CCc1ccc(C(=O)NNC(=S)Nc2ccc(S(N)(=O)=O)cc2)s1,2.3,4.9*,-19.2,-18.5,2.2
CCc1ccc(OC)c(S(=O)(=O)Nc2ccccc2C)c1,-1.9,1.6,-1.4,2.2,nt
NC(=O)c1ccc(N2CCN(S(=O)(=O)c3ccccc3)CC2)c([N+](=O)[O-])c1,3.6,0.3,-3.1,3.3,nt
CCOC(=O)/C(=C/c1c[nH]c2ccccc12)NC(C)=O,0.4,5.0*,3.9,0.4,3.4
CC(NC(=O)c1ccc(=O)oc1)c1ccccc1 (stereo unspecified),-5.2,7.2*,0.8,1.6,7.4*
CN(/N=C/C=C/c1ccccc1)c1cc(=O)n(C)c(=O)[nH]1,-10.5,11.9*,-6.9,-6.7,9.1*
CC(=O)Nc1ccc(S(=O)(=O)NCc2cn3c(C)csc3n2)cc1,-1.4,0.3,1.0,0.0,nt
O=C(NCC1CC1)c1cc([N+](=O)[O-])cc([N+](=O)[O-])c1,3.6,8.5*,-6.1,-1.2,7.1*
C[C@@H]1CN([C@H](C)CO)S(=O)(=O)c2ccc(Br)cc2O[C@H]1CN(C)CC1CCOCC1,nt,0.1,3.4,-0.2,nt
Cc1ccc(C(=O)N/N=C\c2cccnc2)s1,-1.6,1.6,-5.0,-0.7,nt
SMILES,MsrA act,MsrA inhibitor,PLC-beta3 inh,PLC-gamma1 inh,MsrA conf
COCCCN1C(=O)C(=O)/C(=C(/O)c2ccc(OC(C)C)cc2)C1c1cccnc1 (stereo unspecified),-3.9,1.9,4.3,4.2,nt
Cc1ccc(S(=O)(=O)NC(=O)ON=Cc2ccc3c(c2)OCO3)cc1,nt,0.0,1.9,-0.9,nt
Nc1ccc(-c2cnc(-c3ccc(N)cc3)nc2)cc1,-6.5,8.6*,-97.3,-83.7,7.6*
CCN1CCCCC(NC(=O)c2ccccc2OC)C1=O (stereo unspecified),nt,nt,-1.8,0.5,nt
COCCCN1C(=O)C(=O)/C(=C(/O)c2ccc(OC)cc2C)C1c1cccnc1 (stereo unspecified),-4.8,4.8*,3.5,1.2,2.6
COc1ccc(/C=N/NC(=O)C(=O)N2CCCC2)cc1,-1.7,0.2,4.4,1.0,nt
CC(=O)c1ccc(COC(=O)c2cc3ccccc3oc2=O)cc1,-6.0,8.3*,-22.5,-15.2,3.9
Cc1ccc(-c2cc(C(=O)O)c3ccccc3n2)s1,-1.9,5.4*,i,i,2.8
COc1ccc(/C=N/NC(=O)c2cccnc2)cc1COc1ccc([N+](=O)[O-])c(C)c1,-3.9,4.7*,-6.8,-1.2,1.0
CCOC(=O)CCCNC(=O)OCCCN1CCC2(CCC(c3ccccc3)CC2)C1=O (stereo unspecified),nt,nt,1.5,0.4,nt
O=C1NC(=O)/C(=C/c2cccc(O)c2)N1,-3.4,0.2,-5.2,-1.7,nt
Cc1cnc(C(=O)OCC(=O)Nc2ccc(Br)cc2F)cn1,-5.0,1.6,-5.0,-3.7,nt
COc1ccc([C@@H]2C[C@H]3[C@@H](CN2S(=O)(=O)c2ccccc2)C(=O)C[C@@H](c2cccc(Cl)c2)N3S(=O)(=O)c2ccc(C)cc2)cc1,6.0,nt,nt,nt,nt
N#Cc1c(/N=C/c2ccc(-c3ccc(C(=O)O)c(Cl)c3)o2)sc2c1CCCC2,-3.2,7.0*,-14.5,-3.4,4.0
CC(=O)Nc1ccc(NC(=O)CSc2nnc(-c3n[nH]c4c3CCC4)n2N)cc1,nt,nt,3.5,0.1,nt
CCCCn1c(SCC(=O)Nc2nnc(C(C)C)s2)nc2c1c(=O)n(C)c(=O)n2C,-0.1,-0.7,0.8,2.1,nt
CC(=O)Cc1nsc(NC(=O)c2ccc(-c3ccc(F)cc3)o2)n1,-5.7,7.0*,-145.1,-91.7,5.4*
O=C(CCN1C(=O)/C(=C/c2ccco2)SC1=S)Nc1ccc(O)cc1C(=O)O,-4.0,2.3,-49.2,7.2,nt
Cc1occc1-c1nnc(-c2cc([N+](=O)[O-])cc([N+](=O)[O-])c2)o1,-2.7,7.7*,0.4,1.4,0.9
CCCCCCCCN1C(=O)[C@H](CC(=O)NCc2cccc3ccccc23)C[C@@]2(C(=O)OCC)CCCC=C12,-9.6,0.6,-1.2,4.0,nt
COc1ccc(CCN2C(=O)C(O)=C(C(=O)c3ccco3)C2c2cccs2)cc1OC (stereo unspecified),-12.1,4.7*,-6.6,-1.7,1.8
COc1cccc(/C=C2/NC(=O)N(CC(=O)Nc3ccc(C)cc3)C2=O)c1OCc1cccc(C(=O)O)c1,-4.4,1.2,-30.7,-9.8,nt
COC(=O)c1ccccc1SC(CC(=O)c1ccccc1)c1ccc(F)cc1 (stereo unspecified),-2.7,-0.2,3.0,-1.7,nt
COc1cc(NC(=O)CCc2nc(-c3cccs3)no2)cc(OC)c1OC,0.4,-0.2,-0.6,0.3,nt
CCCCCCCCN1C(=O)[C@H](CC(=O)N2CCOCC2)C[C@@]2(C(=O)OC)CCCCC=C12,-1.1,-0.2,1.8,3.9,nt
Cc1ccn2c(C(=O)N/N=C\c3ccc4c(c3)OCO4)c(C)nc2c1,-10.2,7.3*,-14.4,-13.7,5.5*
